Among all 48,000 compounds or so, about 13,000 (27%) showed an effect of 50% or more. The list shows a part of the results.
tested on: Wolbachia pipientis; experiment: Anti-Wolbachia Cell-Based Screen; format: functional; parameters: scale not given: in the data most compounds retested in dose-response had high values; settings: 5 µM

| Structure (SMILES) | Percent Effect |
| --- | --- |
| O=C(c1nnn(-c2ccc(C(F)(F)F)cc2)n1)N1CCC(O)CC1 | 4.237% |
| Cc1cccc(N2CCOCC3(C2)CN(c2cnn(C)c2)C(=O)CO3)n1.O=C(O)C(F)(F)F (centres undefined) | 85% |
| CN(C)C(=O)c1cccc(NC(=O)c2cnn(C)c2)c1 | -1.797% |
| CCO[C@@H]1CO[C@@]2(CCCN(C(=O)c3ccc(OC)c(F)c3)C2)C1 | -6.158% |
| Cc1cnn(C2CN(CC(O)Cn3cccn3)C2)c1 (centres undefined) | -31.52% |
| O=C(COc1ccccc1)N1C[C@@H]2COC[C@]2(COc2cccnc2)C1.O=C(O)C(F)(F)F | 107.1% |
| Cc1cc(NC(=O)N(C)CCN2CCN(c3ccccc3)CC2)on1 | -6.324% |
| COCCN(CCN(C)C)C(=O)NC1CCc2ccccc2C1 (centres undefined) | -2.569% |
| Cc1cccnc1N1CCC(c2nccn2Cc2cscn2)CC1 | -9.317% |
| CSc1nccc(N2CCC(=O)N(CC3CC3)C(C(C)C)C2)n1 (centres undefined) | 8.272% |
| Cl.NCC1CCCCN1C(=O)Cc1cccc(Cl)c1 (centres undefined) | -19.94% |
| Cc1cc2nc(CO[C@H]3CN(C4CCCCC4)C[C@H]3F)[nH]c2cc1C | 9.281% |
| O=C(c1ccoc1)N1CCc2c(COCC3CC3)cncc2C1 | -80.75% |
| Cc1cccc(CN2C[C@@H]3CN(C(=O)c4ccsc4)C[C@@H]3C2=O)c1 | 0.6245% |
| Cc1nc(CCC(N)=O)cc(C2CCCN2S(C)(=O)=O)n1 (centres undefined) | 118% |
| CC(=O)N1CC[C@@H]2O[C@H](C(=O)Nc3nc(C)cs3)C[C@@H]21 | 101% |
| Cc1nc(N)c2ccc(C3CCCCN3)nc2n1.Cl (centres undefined) | 107.4% |
| CCNC(=O)C1CCN(Cc2ccc(C(=O)Nc3nnc(C)s3)cc2)C1 (centres undefined) | 100.1% |
| O=C(CCC(=O)Nc1ccccc1)NCC(=O)c1ccc(F)cc1F | -8.283% |
| Cc1nc(C2CCN(C(=O)COC(C)C)CC2)cc(N2CCOCC2)n1 | 30.46% |
| CC(=O)Nc1ccc(C(=O)Nc2cnc3n2CCCC3)c(C)c1 | -9.74% |
| O=C(Nc1ccnc(OC2CCOC2)c1)c1ccc(F)cc1Cl (centres undefined) | -10.63% |
| Cn1c2ncccc2c(=O)n1CC(=O)NCCc1c(F)cccc1F | 97.5% |
| NC(=O)NC(=O)CCN1CCC(C(=O)c2cc(F)ccc2F)CC1 | -46.12% |
| O=c1cc(CN2CCCC2)nc2n1CCCN(Cc1ccsc1)C2 | 8.942% |

| Structure (SMILES) | Percent Effect |
| --- | --- |
| CN(CCNS(C)(=O)=O)C(=O)c1ccc(Cl)c(Cl)c1 | 2.263% |
| CCC(NC(=O)C1CCN(S(=O)(=O)N(C)C)CC1)c1ccc(C)c(C)c1 (centres undefined) | -8.706% |
| COc1ccc(-c2noc(C(N)CCSC)n2)cc1OC (centres undefined) | 100.4% |
| O=C(Cc1ccc(F)cc1)N1CCCC(c2n[nH]c3nccnc23)C1 (centres undefined) | 91.78% |
| CC(C)c1ccc(OCCNC(=O)c2ccoc2)cc1 | 6.267% |
| O=S(=O)(c1cc2ccccc2o1)N1CCCC1 | -2.177% |
| CCn1c(C)nnc1CN(C)C1CCN(CCCOC)C1 (centres undefined) | 0.6511% |
| CC(C)(O)CSCCNCc1ccc(Cl)c2cccnc12 | 7.695% |
| CN(CC(F)(F)F)C(=O)CN1CCC(c2cc3ccccc3[nH]2)CC1 | -8.939% |
| CC(=O)N1CCC[C@H]1C(=O)N(C)CCCOc1ccccc1 | 16.69% |
| CC(C)n1ccc(-c2cc(C(=O)N3CCN(C)CC3)c3ccccn23)n1.O=C(O)C(F)(F)F | -12.81% |
| Cc1nn(C)c2ncc(NC(=O)N(C)Cc3cnn(C)c3)cc12 | 3.959% |
| CN(Cc1cscn1)C1CCCN(c2cccnn2)C1 (centres undefined) | 95.91% |
| CC(O)CN1CCC(CN(C)Cc2ccc(C(N)=O)cc2)CC1 (centres undefined) | 3.378% |
| COCC1N(C(=O)Nc2ccccc2)[C@H]2CC[C@]1(O)CC2 (some centres undefined) | 103.1% |
| CC(C)Cc1cc(C(=O)NC(C)(C)CN2CCCCCC2)on1 | 2.202% |
| Cc1nc(C)n(CC2CN(CCCOc3ccccc3)CCO2)n1 (centres undefined) | 117% |
| Cc1cc(C)cc(CCC(=O)NC(C)c2nnn[nH]2)c1 (centres undefined) | -2.993% |
| COCC1CN(C(=O)c2ccccn2)Cc2nccn2C1 (centres undefined) | 101.9% |
| Cc1noc(CCNS(=O)(=O)N2CCCC2c2ccco2)n1 (centres undefined) | -8.363% |
| Cc1ccc(C(=O)N2CCC(c3nccn3Cc3ccncc3)CC2)s1 | -4.938% |
| Cc1nc(C(C)N(C)Cc2nc(CCC(C)C)no2)c(C)s1 (centres undefined) | 1.881% |
| Cc1ccc(CN2CC[C@H]3C(=O)N(Cc4cccnc4)CCO[C@H]3C2)o1.O=C(O)C(F)(F)F.O=C(O)C(F)(F)F | -24.56% |
| Cc1ncsc1C(=O)NC1CCN(CC(=O)N(C)C(C)(C)C#N)CC1 | -1.04% |
| NC(=O)C1CCN(CCc2ccc(NCc3cscn3)cc2)CC1 | 0.9786% |

| Structure (SMILES) | Percent Effect |
| --- | --- |
| CS(=O)(=O)NC1CCCN(C(=O)NCc2cccnc2)C1 (centres undefined) | -6.706% |
| CCS(=O)(=O)N1CCC2(CCCN(Cc3cc(OC)ccc3F)C2)C1 (centres undefined) | -8.238% |
| COC1CCN(C(=O)CC2CCCC2)CC(=O)N(C)c2ccccc21 (centres undefined) | 104.1% |
| COc1ccc(CN2CCn3cc(CN4CCCCC4)nc3C2)cc1.O=C(O)C(F)(F)F.O=C(O)C(F)(F)F | 13.43% |
| COc1ccnc(N2CCN(C(=O)Cc3ccc(C)s3)CC2)n1 | 0.2283% |
| COc1ccc(OC)c(S(=O)(=O)NC(=O)C(C)OC)c1 (centres undefined) | 1.842% |
| CS(=O)(=O)N1CCC(C(=O)NC(Cc2ccsc2)c2nccs2)CC1 (centres undefined) | -7.112% |
| Cc1ccc(C(=O)N2CCc3c(CNS(C)(=O)=O)cncc3C2)o1.Cl | -12.96% |
| CCC(CN1CCCCC1)NC(=O)C1(c2ccc(F)cc2)CC1.O=C(O)CC(O)(CC(=O)O)C(=O)O (centres undefined) | 147.4% |
| CC(CNC(=O)c1c[nH]nn1)Oc1ccccc1Br (centres undefined) | -9.853% |
| CCOc1ccccc1C(=O)N1CCCC1c1ncc2c(n1)CCNC2.Cl (centres undefined) | 7.885% |
| CC(Cn1cccn1)NC(=O)Cc1cccs1 (centres undefined) | 8.385% |
| CNS(=O)(=O)c1ccc(C(=O)NCCNc2ncccn2)cc1 | 1.025% |
| Cc1ccccc1OC1CCN(S(=O)(=O)c2c(C)n[nH]c2C)CC1 | 120.4% |
| O=C1OCCN1Cc1cccc(F)c1C(F)(F)F | -13.53% |
| Cn1c(C(=O)NC(Cc2ccsc2)c2cccnc2)cc(=O)n(C)c1=O (centres undefined) | 166.4% |
| COCCN(Cc1ccc(F)cc1Cl)C(=O)c1cc(C)n[nH]1 | 6.366% |
| CC(=O)NC1CCCN(C(=O)NCc2cccnc2)C1 (centres undefined) | 121% |
| Cc1cc(C(=O)NCC2(C(N)=O)CCOCC2)nn1C(C)(C)C | 9.321% |
| Cc1cnn(CC2CCCN2Cc2cc(=O)n3cc(C)ccc3n2)c1 (centres undefined) | 11.19% |
| CCN(CC)C(=O)CN1CCCC1C(=O)N(C)C (centres undefined) | 1.193% |
| CC(NC(=O)CSCC(=O)Nc1ccccc1)c1ccccc1 (centres undefined) | 5.031% |
| CC1CCCN(c2ccccc2OCC(=O)NC2CC2)C1 (centres undefined) | -2.178% |
| CCN(Cc1cccs1)C(=O)c1ccc(=O)n(C)c1 | 17.88% |
| CC(C)(O)CCc1cccc(C(=O)N2CCC3(CCO3)CC2)c1 | 8.25% |

| Structure (SMILES) | Percent Effect |
| --- | --- |
| CC1=N[C@@]2(CC[C@@H]3CN(Cc4ccc(C)cc4)C[C@@H]32)C(=O)N1CC1CC1.O=C(O)C(F)(F)F | 104.5% |
| Cn1cc(C(=O)N2CCN(c3ncccn3)CC2)ccc1=O | 122.7% |
| CCCN1CCCn2nc(CNS(=O)(=O)c3ccc(C)cc3)cc2C1 | -4.266% |
| COc1c(CNCc2cccc(CN(C)C)c2)c(C)nn1C.Cl | -1.675% |
| CC(Cn1cccn1)NCc1csc(-c2ccc(F)cc2)n1 (centres undefined) | 3.098% |
| CCc1nc2n(n1)CC(NCc1ncc(-c3ccccc3)o1)CC2 (centres undefined) | -4.969% |
| COCCNC(=O)Nc1ccc(CN2CCOC2=O)cc1 | -11.28% |
| CC(Cc1ccc2c(c1)OCO2)c1cn(CCN2CCCC2)nn1 (centres undefined) | 21.75% |
| Cn1ccnc1CN1CCC(F)(F)C2(CCN(c3cccnc3)C2)C1.O=C(O)C(F)(F)F.O=C(O)C(F)(F)F (centres undefined) | 75.41% |
| CCN1CC2(CCC1=O)CCN(CCc1nccn1C)CC2 | -0.2825% |
| NC(=O)c1nc(-c2ccc(Cl)cc2Cl)oc1N | 118.4% |
| O=C(Cn1ccc2ccc(Cl)cc21)/N=c1\[nH]nc(C2CCCO2)s1 (centres undefined) | 134.6% |
| OCC1(O)CCCN(Cc2noc(-c3ccccc3)n2)C1 (centres undefined) | 97.27% |
| Cc1nc(CN2CC[C@@H](OCC3CC3)[C@@H]2Cc2cccnc2)cs1.O=C(O)C(F)(F)F.O=C(O)C(F)(F)F | 96.59% |
| O=C(O)C(F)(F)F.O=C1COC2(CCN(Cc3ccc(F)cc3)CC2)CN1 | 10.25% |
| CC(=O)N1CCC(N2CCOC[C@H]2c2nc(-c3ccc(Cl)s3)c[nH]2)CC1 | -14.52% |
| Cc1ncc2c(n1)CN(CC(=O)Nc1nnc(C)s1)CC2 | 120.8% |
| Cn1cc(CN2CCc3ncnc(C4CCOC4)c3CC2)cn1 (centres undefined) | 2.928% |
| COc1cccc(COCC(O)CN2CC(n3cccn3)C2)c1 (centres undefined) | -10.3% |
| CCC1CN(c2cnn(-c3ccccc3)c(=O)c2Cl)CCO1 (centres undefined) | 4.552% |
| Cc1cc(N2CCN(C(=O)c3cc(Cl)c[nH]3)CC2)nc(C(C)C)n1 | -12.01% |
| Cc1cc(C(F)(F)F)nc(CCNC(C)Cn2ccnc2)n1 (centres undefined) | 111.3% |
| O=C(c1cc[nH]c(=O)c1)N1CCn2c(nnc2-c2ccccc2)C1 | 1.591% |
| O=C(O)CSc1nccc(-c2ccc3c(c2)OCO3)n1 | 78.66% |
